Experimental data published in ChEMBL document CHEMBL4513216, “Probing the Open Global Health Chemical Diversity Library for Multistage-Active Starting Points for Next-Generation Antimalarials” (ACS Infect Dis, 2020).
The whole screen tested about 69,000 compounds, of which about 8,600 (12%) showed an effect of 50% or more. Many of the other results were omitted from the sample, so strong results are more common in it than they were.

test system: Plasmodium berghei; test: Screen against P. berghei liver stage (PbLuc), transformed with Luciferase, at 10uM; assay type: functional, HepG2; conditions: tested at 10 uM

| SMILES | INHIBITION [%] |
| --- | --- |
| CC1(C)CC1(C(=O)N1CC(c2cccnc2)C1)c1ccc(F)cc1 (centres undefined) | 21.2 |
| COc1ccc(Cn2c(C3CCNCC3)cc3cccnc32)cc1 | 36.8 |
| CC(C)Nc1nc2c(c(N(C)C)n1)CCN(C(=O)c1cc[nH]n1)CC2 | 50.7 |
| Cc1cnn(C2CCCN(C(=O)c3ccc(OCC4CC4)nc3)C2)c1 (centres undefined) | 13.483 |
| O=C(C1CC1)N1C[C@H]2CCCN(S(=O)(=O)c3cccc(F)c3)[C@H]2C1 | 26.97 |
| CCS(=O)(=O)N1CCc2c(CN(C)Cc3ccco3)cncc2C1 | 20.2 |
| O=C(c1cscn1)N1CCCC(n2cncn2)C1 (centres undefined) | -17.4 |
| COc1cccc(-n2nnc(C(=O)N3CCC(C(N)=O)CC3)c2C)c1 | 13.115 |
| Cc1ccccc1C(=O)N1C[C@@H](O)[C@H](N2CCOCC2)C1 | 33.25 |
| CN(CCC(O)c1ccccc1)Cc1nc(-c2ccccc2)no1 (centres undefined) | 62.9 |
| CCCN(CC(F)F)C(=O)CCc1c(C)nc2cc(O)nn2c1C | 4.1 |
| O=C(NCc1cn2c(n1)CN(Cc1ccccn1)CC2)C1CCC1 | -8.94 |
| O=C([C@H]1C[C@@H]2CCN(c3cccc(F)c3)C[C@H]2O1)N1CCCCO1 | 23.3 |
| COc1ccc(CNCCC(=O)N2CCc3sccc3C2)cc1O | 76.2 |
| COC[C@@]12CC[C@@H](N3CCOCC3)C[C@H]1CCN(c1nc(CO)cs1)C2 | 15.8 |
| Cc1cc(NC(=O)CN(CC(C)O)c2ccccc2)on1 (centres undefined) | 51.3 |
| CCSc1nnc([C@@H](N)CC(C)C)o1 | -4.56 |
| Cc1noc(C2CCC3(CCN(C(=O)c4cnn(C)c4)CC3)O2)n1 (centres undefined) | 44.1 |
| Cc1cnn(C2CN(CC(=O)NCCc3c[nH]c4ccccc34)C2)c1 | 10 |
| O=c1cc(N2CCCC2)cnn1Cc1noc(C2CCCO2)n1 (centres undefined) | 47.1 |
| OCCn1nccc1C1CCN(CCOc2cccc(F)c2)CC1 | 31.9 |
| Cc1nc(N2CCC(C(O)c3nccn3C)CC2)c2nc(C)oc2n1 (centres undefined) | 42.1 |

| SMILES | INHIBITION [%] |
| --- | --- |
| O=C(CCN1CCC(C(=O)c2cc(F)ccc2F)CC1)NC1CC1 | -1.58 |
| CN1CCOC(CNCc2ccc(OCc3ccccn3)cc2)C1 (centres undefined) | -38.7 |
| CC(Nc1ccc(F)cc1)c1nnnn1-c1ccccc1 (centres undefined) | 81.7 |
| CCC(C)NC(=O)c1ccc(NC(=O)CCc2ccncc2)c(C)c1 (centres undefined) | 39 |
| CC(CS(C)(=O)=O)N(C(=O)c1ccc(Cl)s1)C1CC1 (centres undefined) | 52.1 |
| CC(Cn1ccnc1)NC(=O)NCCc1ccccn1 (centres undefined) | 46.5 |
| Cc1nc(CNC(=O)N(C)Cc2cnn(C)c2)cs1 | 15.05 |
| COc1ccc(CCN2CCCC(CN(C)Cc3[nH]cnc3C)C2)cc1 (centres undefined) | 16.3 |
| CC(C)c1ccc(-c2nonc2N)cc1 | -15.2 |
| Cc1ccc(CN2CCCn3c(nc(Cn4ccnc4)cc3=O)C2)o1 | 10 |
| FC(F)(F)COc1ccc(CSCc2ccon2)cn1 | 24 |
| Oc1ccc(-c2c(-c3ccccc3)ncn2C2CCNC2)cc1 (centres undefined) | 54.5 |
| Cc1ncsc1CN(C)Cc1cc2c(cc1OC(F)F)OCO2 | 34.9 |
| COc1ccc(CN2CCNC(=O)CC2)cc1SC(F)(F)F | 25.3 |
| Cc1cccc(C(C(=O)NC(C)(C)CN2CCOCC2)N(C)C)c1 (centres undefined) | -17.8 |
| CSc1ccc(NC(=O)Cn2cc(NC(C)=O)cn2)cc1 | 33.7 |
| Cc1ccccc1OCCN(C)C(=O)NC(C)c1nncn1C (centres undefined) | 35.9 |
| Cc1ccnc(NCCNC(=O)CCNC(=O)c2ccccc2F)c1 | 57 |
| O=C(NC1CCCCC1)c1nnc2ccc(N3CCOCC3)cc2n1 | -64.4 |
| CC(NC(=O)N1CCC1)c1ccc(S(C)(=O)=O)cc1 (centres undefined) | 18.4 |
| COCCCC(=O)NCc1cccc(NC(N)=O)c1 | 15.8 |
| Cc1ccc(CC2COCCN(Cc3ccccc3)C2)nc1 (centres undefined) | 35 |

| SMILES | INHIBITION [%] |
| --- | --- |
| Cc1noc(C(C)N2CCN(Cc3cccc(C#N)c3)CC2)n1 (centres undefined) | 21.5 |
| CCc1cnc(CN(C)C2CCN(CCn3cc(C#N)cn3)C2)o1 (centres undefined) | 52.5 |
| CCC(C)NC(=O)c1snnc1-c1ccc(OC)cc1 (centres undefined) | 74 |
| CC(O)CN1CCN(C(=O)c2cc3ccccc3[nH]c2=O)CC1 (centres undefined) | 16.6 |
| Cc1nc(-c2cccc(C(=O)O)c2)cc(C2CCN(C(C)C)C2)n1 (centres undefined) | 0.0932 |
| CCOc1ccccc1C(CC(=O)Nc1ccncc1)NC(C)=O (centres undefined) | 26.9 |
| CO[C@H]1CCN(Cc2ccoc2)C[C@@H]1Cc1ccccc1 | 41.4 |
| O=C(c1cccnc1)N1C[C@H]2CC[C@@H](C1)N(Cc1cccc(Cl)c1F)C2 | -48.4 |
| Cn1cc(CN2CCCC23CCN(C(=O)c2ccccn2)CC3)cn1 | -17.1 |
| CC(=O)NCC1(COc2cnccn2)C[C@@H](O)[C@@H](O)C1 (some centres undefined) | -3.52 |
| COC(=O)c1cccc(C(=O)N2CCN(c3cc(Cl)ccc3C)CC2)n1 | 66.4 |
| N#Cc1cccc(S(=O)(=O)N2CCCCC2CCN2CCCC2)c1 (centres undefined) | 51.3 |
| Cc1sc(C(=O)N(C)S(C)(=O)=O)cc1-c1ccc(F)cc1 | 13.3 |
| O=C(c1cccnc1)N1CC[C@H](OCC2CC2)[C@@H]1Cc1cccnc1 | 34.8 |
| Cc1cccn2c(=O)cc(OC(=O)c3ccccc3Cl)nc12 | 26.7 |
| Cc1ccccc1C1(CNC(=O)c2cccc(S(C)(=O)=O)c2)CC1 | -8.22 |
| CCC(CN1CCCC1)n1cncc1-c1cnn(-c2ccc(F)cc2)c1 (centres undefined) | 43.55 |
| Cc1cc(S(=O)(=O)N2CCCc3cc(Br)ccc32)sc1C(=O)O | 54.3 |
| Cc1ccc(CN2CCc3nnc(CN4CCCC4=O)n3CC2)s1 | 37.1 |
| N#Cc1ccccc1C(=O)N1C[C@@H]2CC[C@H]1CN(Cc1ccccc1)C2 | 27.6 |
| Cc1nc(C)n(C2CCCN(C(=O)c3ccc4[nH]nnc4c3)C2)n1 (centres undefined) | 21.9 |
| CNS(=O)(=O)c1cccc(C(C)NCc2cccc(O)c2)c1 (centres undefined) | 50.8 |

| SMILES | INHIBITION [%] |
| --- | --- |
| Cc1cnn(C2CN(Cc3nc(-c4ccco4)no3)C2)c1 | -0.847 |
| Cc1ccc(-c2[nH][nH]c(=O)c2CCN)cc1 | 44.9 |
| Fc1ccc(-c2cnc(C3CCNCC3)cn2)cc1 | 37.85 |
| Cc1n[nH]c(C)c1C1COCCN1C(=O)Cc1ccccc1F (centres undefined) | 83.4 |
| Cc1ncnc(NCC(C)N(C)c2ccccc2)c1C (centres undefined) | 68.6 |
| CN(C)c1ncccc1CNC(=O)NCc1cccs1 | 41.2 |
| OCc1ccc(Cl)c(NCc2cccnc2)c1 | 3.16 |
| CCC(=O)CNC(=O)CCn1nc2ccccn2c1=O | 69.8 |
| Cn1nc(CN2CCC(c3ccncc3)CC2)c2c(Cl)cccc21 | -18.1 |
| CCC(C)(N)c1nc(C(C)C)cc(=O)[nH]1 (centres undefined) | -4.35 |
| O=C(c1ncccn1)N1CC[C@H]2OCC[C@@]2(COc2ccccn2)C1 | -1.15 |
| O=C(c1ccccc1F)N(CCCO)S(=O)(=O)c1cccs1 | 37.7 |
| Cc1nc(CN2CCOCC3(CCN(c4cccnc4)CC3)C2)cs1 | 14.4 |
| CCc1cc(N[C@@H](CC(C)C)C(N)=O)n2nc(C)c(C)c2n1 | 47.7 |
| Cc1ccc(CN2CCC(n3cc(C(O)c4ccccc4)nn3)CC2)o1 (centres undefined) | 48.5 |
| CSCC(CCO)NC(=O)Nc1cc(C)ccc1C (centres undefined) | 40.9 |
| Cn1ccnc1CN1CCC2(CC1)COCCN(S(C)(=O)=O)C2 | 36.5 |
| Cc1cc(C)c(S(N)(=O)=O)cc1C(=O)NCCN1CCCCC1 | 42.1 |
| CC(=O)N1CCc2[nH]cnc2C12CCN(C(=O)Cc1cccs1)CC2 | 61.5 |
| CN(C)[C@@H]1CN(C(=O)COc2cccc(F)c2)C[C@H]1O | 54.5 |
| O=C(c1ccco1)N1CCc2ncnc(Oc3cccnc3)c2CC1 | 29 |
| C[C@@H]1CN(c2ccc(Cl)cn2)C[C@]1(C)O | 4.161 |

| SMILES | INHIBITION [%] |
| --- | --- |
| COc1ccc(-n2cc3nc(N4CCCC4)[nH]cc-3c2=O)cc1Cl | 30.8 |
| Cc1nccc(C(=O)N2CCCC(c3cc(C(F)(F)F)[nH]n3)C2)n1 (centres undefined) | 40 |
| Cc1nc(C)c2c(n1)CCN(C(=O)C1(C#N)CC1)CC2 | 23.1 |
| CN(CCn1ccc2ccccc21)C(=O)Cc1nnn[nH]1 | 62.8 |
| COCC(=O)NCCc1ccc(Cl)s1 | 28.4 |
| C=C/C=c1\c(=C/C)oc2c(NCc3ccccc3)ncnc12 | 60.3 |
| CCCn1nccc1C(=O)Nc1nc(C)c(C)s1 | -9.44 |
| Cc1ccc2[nH]c(=O)c(CNCCCN3CCOCC3)cc2c1 | -37 |
| CCn1ccc(-c2cc(C(=O)O)n3nc(C)c(Cl)c3n2)n1 | 12.3 |
| O=C(c1ccncc1)N1CCC(Cc2cnc3[nH]ccc3c2)CC1 | 33.7 |
| CCC(C)C(=O)N(CC(=O)OC)c1cccc(C)n1 (centres undefined) | 10.6 |
| CCCc1ccc(CN2CCC3(CCC(=O)N(C(C)C(=O)O)C3)CC2)o1 (centres undefined) | 1.74 |
| CCc1cc(NCc2cc(CC(C)C)on2)n2nccc2n1 | 26.8 |
| C[C@@H]1CN(Cc2nc(Cc3ccccc3F)no2)C[C@H](C)O1 | 3.93 |
| O=C1CC(c2ccncc2)C2(CCN(CC3CC3)CC2)N1 (centres undefined) | -4.32 |
| CN1CCC(Cc2cc(Nc3ccccn3)ncn2)CC1 | -14.1 |
| Cc1ccc(NC(=O)Cc2cnc3n(C)c(=O)[nH]c(=O)n23)cc1 | 0.207 |
| COc1ncccc1C(=O)N1CC[C@]2(C[C@@H](Oc3cccnc3)CO2)C1 | 6.66 |
| Cn1cc(CN2CCc3onc(C(=O)N4CCCC4)c3C2)cn1 | 33.5 |
| Cc1nc(N2Cc3cnn(Cc4ccc(F)cc4)c3C2)no1 | 12.8 |
| Cc1ccc(-n2nnc(C(=O)NC(C)C)c2C2CC2)cc1 | 15.5 |
